Assay results as given in PubChem BioAssay (Tox21).
Inconclusive results are not listed. Entries that show only a call come without a potency. A number with no mark means an inactive call. Active and inactive are the calls of the source. Unless noted, the call rests on the fitted dose curve; in most records, active means well fitted curve in the direction sought with a large enough effect in the repeat runs; inconclusive means weak or mixed curves; inactive means no such curve, though single readings can be large; an effect the other way counts as inactive or inconclusive.

Key:
[1] = qHTS assay to identify small molecule antagonists of the vitamin D receptor (VDR) signaling pathway - cell viability counter screen (AID 743225); further: nearly all actives have a fitted effect of over 50% in size; further: potency means the concentration at half of the fitted maximal effect
Outline: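 Cytotoxicity toward the VDR-bla HEK 293T line was scored by ATP-based CellTiter-Glo luminescence, read in the wells already used for the beta-lactamase readout after 16 h compound treatment under 3 nM 1-alpha,25-dihydroxyvitamin D3 stimulation.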

[2] = biological target: Nuclear receptor ROR-gamma (Homo sapiens) (UniProt P51449); assay: qHTS assay to identify small molecule antagonists of the retinoid-related orphan receptor gamma (ROR-gamma) signaling pathway (AID 1159521; further: nearly all actives have a fitted effect of over 50% in size; further: potency means the concentration at half of the fitted maximal effect)
Outline: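 Readout: ONE-Glo luciferase luminescence, 30 min at room temperature. System: Tet-on RORγ CHO, RORE-LUC. Sequence: compound 2 h, doxycycline 1 uM final, 16 h at 37 C.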

[3] = qHTS assay to identify small molecule agonists of the RXR signaling pathway - cell viability counter screen (AID 1159529); further: nearly all actives have a fitted effect of over 50% in size; further: potency means the concentration at half of the fitted maximal effect
Outline: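 Tox21 10K compounds were tested for cytotoxicity against GeneBLAzer RXR-alpha HEK 293T cells grown in 2% charcoal-stripped FBS. Exposure lasted 16 hr at 37 C, 5% CO2; viability read by CellTiter-Glo luminescence.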

[4] = qHTS assay to identify small molecule antagonists of the retinoic acid receptor (RAR) signaling pathway (AID 1159552; further: nearly all actives have a fitted effect of over 50% in size; further: potency means the concentration at half of the fitted maximal effect)
Outline: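 Overnight-plated C3RL4 reporter cells get compound, then retinol to 1 uM final; plates sit 6 hr at 37 C, 5% CO2. A luciferase reagent is added and light output recorded after 30 min at room temperature.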

[5] = qHTS assay to identify small molecule agonists of the retinoic acid receptor (RAR) signaling pathway (AID 1159553); further: potency means the concentration at half of the fitted maximal effect
Outline: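 Cell line C3RL4, RARE luciferase reporter. Treatment: compounds in DMSO, 6 hr, 37 C, 5% CO2, after overnight plating. Detection: luminescence, 30 min RT after reagent.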

[6] = qHTS assay to identify small molecule antagonists of the estrogen related receptor (ERR) signaling pathway from Tox21 library - cell viability counter screen (AID 1224834); further: nearly all actives have a fitted effect of over 30% in size; further: potency means the concentration at half of the fitted maximal effect
Outline: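 Viability readout (CellTiter-Fluor fluorescence, 30 min at 37 C) multiplexed with the ERR assay; cells treated 17.5 h at 37 C with compounds delivered in DMSO.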

[7] = biological target: Luciferin 4-monooxygenase (Photinus pyralis) (UniProt P08659); assay: qHTS assay to identify small molecule inhibitors of firefly luciferase (AID 1224835); further: nearly all actives have a fitted effect of over 25% in size; further: potency means the concentration at half of the fitted maximal effect
Outline: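 Biochemical qHTS: compounds run as interplate titrations against purified firefly enzyme, with D-luciferin and ATP each at its KM concentration. Light output recorded by CCD imaging.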

[8] = qHTS assay to identify small molecule agonists of the constitutive androstane receptor (CAR) signaling pathway - cell viability counter screen (AID 1224836); further: series mostly up to about 92 µM; nearly all actives have a fitted effect of over 45% in size
Outline: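 Fluorescence from CellTiter-Fluor indicates live cells after 23 h exposure. The human hepatoma line expresses hCAR and a CYP2B6-2.2kb reporter. Incubation medium contains 0.75 uM PK11195 (final).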

[9] = qHTS assay to identify small molecule agonists of the AP-1 signaling pathway - cell viability counter screen (AID 1159525; calls by dose curve; further: nearly all actives have a fitted effect of over 55% in size)
Outline: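 AP-1-bla ME-180 cells in Opti-MEM with 0.5% dialyzed FBS, compound exposure 5 h at 37 C in 15-point titration. Viability read in the same wells as ATP content by CellTiter-Glo luminescence, normalised to tetra-n-octylammonium bromide and DMSO controls.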

[10] = qHTS assay to identify small molecule antagonists of the retinoid acid receptor (RAR) signaling pathway - cell viability counter screen (AID 1159551); further: nearly all actives have a fitted effect of over 35% in size
Outline: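 Following overnight attachment, C3RL4 reporter cells received DMSO-dissolved compounds and then retinol (1 uM final). Six hours later at 37 C, ATP content was measured by CellTiter-Glo luminescence.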

[11] = qHTS assay to identify small molecule agonists of the AP-1 signaling pathway (AID 1159526; calls by dose curve)
[12] = biological target: Retinoic acid receptor RXR-alpha (Homo sapiens) (UniProt P19793); assay: qHTS assay to identify small molecule agonists of the RXR signaling pathway (AID 1159527; calls by dose curve; further: nearly all actives have a fitted effect of over 35% in size)
Outline: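 Reporter activation is measured as beta-lactamase activity via FRET substrate cleavage (emission 460/530 nm) in HEK 293T cells expressing an RXR-alpha-driven bla construct, following 16 hr compound exposure at 37 C.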

[13] = qHTS assay to identify small molecule antagonists of the constitutive androstane receptor (CAR) signaling pathway - cell viability counter screen (AID 1224837); further: series mostly up to about 92 µM; nearly all actives have a fitted effect of over 45% in size
Outline: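 Fluorescence from CellTiter-Fluor served as the viability signal. Human hepatoma HepG2 cells stably bearing hCAR and CYP2B6-2.2kb received compound plus CITCO (50 nM final) for 23 hr.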

[14] = qHTS assay to identify small molecule antagonists of the estrogen related receptor (ERR) signaling pathway - cell viability counter screen (AID 1224818);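 further: series mostly up to about 46 µM; viability measured after 17.5 h of compound exposure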
Outline: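 Here, ERR cells are plated at 2,000 cells per well, allowed 6 h to attach, and treated with compounds in DMSO for 17.5 h at 37 C. CellTiter-Fluor is then added and fluorescence read after 30 min.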

[15] = qHTS assay to identify small molecule antagonists of the estrogen related receptor signaling pathway with the pleiotropic PPARgamma coactivator (PGC) cell viability counter screen (AID 1224822;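 further: series mostly up to about 46 µM; viability read after 17.5 h compound exposure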)
Outline: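 qHTS format, DMSO compound stocks pin-transferred onto PGC/ERR cells 6 h after plating; 17.5 h exposure at 37 C, then CellTiter-Fluor fluorescence.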

Chain of Luciferin 4-monooxygenase (Photinus pyralis) (P08659 whole entry, looked up): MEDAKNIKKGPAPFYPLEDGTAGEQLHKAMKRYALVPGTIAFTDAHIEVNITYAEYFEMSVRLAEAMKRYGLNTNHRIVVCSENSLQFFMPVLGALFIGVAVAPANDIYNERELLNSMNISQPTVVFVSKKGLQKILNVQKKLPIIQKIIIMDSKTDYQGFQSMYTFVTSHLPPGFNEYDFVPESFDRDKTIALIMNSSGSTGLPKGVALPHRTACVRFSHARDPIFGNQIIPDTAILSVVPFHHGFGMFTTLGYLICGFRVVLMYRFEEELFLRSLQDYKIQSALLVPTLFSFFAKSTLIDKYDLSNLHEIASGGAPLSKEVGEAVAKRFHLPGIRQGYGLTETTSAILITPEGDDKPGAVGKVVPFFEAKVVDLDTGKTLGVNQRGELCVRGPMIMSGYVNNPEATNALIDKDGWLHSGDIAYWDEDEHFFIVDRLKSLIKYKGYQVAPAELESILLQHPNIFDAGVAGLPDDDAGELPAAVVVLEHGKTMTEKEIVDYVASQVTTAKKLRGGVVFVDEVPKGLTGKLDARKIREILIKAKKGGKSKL
Chain of Retinoic acid receptor RXR-alpha (Homo sapiens) (P19793 whole entry, looked up): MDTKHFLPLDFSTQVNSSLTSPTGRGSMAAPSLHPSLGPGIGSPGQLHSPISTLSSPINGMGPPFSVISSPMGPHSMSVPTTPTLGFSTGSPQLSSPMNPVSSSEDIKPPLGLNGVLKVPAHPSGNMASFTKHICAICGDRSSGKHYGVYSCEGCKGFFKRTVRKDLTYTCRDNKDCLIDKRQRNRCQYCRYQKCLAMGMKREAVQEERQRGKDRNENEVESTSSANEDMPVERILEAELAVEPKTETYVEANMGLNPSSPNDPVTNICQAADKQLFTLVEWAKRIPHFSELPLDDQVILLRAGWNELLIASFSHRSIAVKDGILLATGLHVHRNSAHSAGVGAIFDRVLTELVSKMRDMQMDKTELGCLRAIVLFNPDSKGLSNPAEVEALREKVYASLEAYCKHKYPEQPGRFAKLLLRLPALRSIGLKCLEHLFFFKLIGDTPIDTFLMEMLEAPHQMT

SMILES | Potency [1] | Potency [2] | Potency [3] | Potency [4] | Potency [5] | Potency [6] | Potency [7] | Potency [8] | Potency [9] | Potency [10] | Potency [11] | Potency [12] | Potency [13] | Potency [14] | Potency [15]
CCCCCCCCCCCCCCCCCCNC(=O)OC1CCN(C(=O)OC[C@H](COC(=O)N(Cc2cccc[n+]2CC)C(=O)c2ccccc2OC)OC)CC1 | 21.3 µM (active) | 29.8 µM (active) | 23.9 µM (active) | 26.6 µM (active) | inactive | 26.6 µM (active) | inactive | inactive | – | – | – | – | – | – | –
CC(C)(c1ccc(Oc2ccc(N)cc2)cc1)c1ccc(Oc2ccc(N)cc2)cc1 | – | 61.1 µM (active) | inactive | inactive | – | – | 22.4 µM (active) | – | inactive | inactive | – | – | – | – | –
Clc1ccc2c(Cl)ccnc2c1 | – | inactive | inactive | – | – | inactive | – | inactive | inactive | inactive | inactive | inactive | inactive | – | –
Cc1ccc2n[nH]nc2c1 | – | inactive | inactive | – | – | inactive | inactive | inactive | inactive | – | inactive | inactive | inactive | – | –
Nc1ccc(F)c([N+](=O)[O-])c1 | – | inactive | inactive | – | – | – | inactive | inactive | inactive | inactive | inactive | inactive | inactive | – | –
Cc1cc(C)c(O)c(C(C)(C)C)c1 | – | inactive | – | – | – | inactive | inactive | inactive | inactive | – | – | inactive | inactive | – | –
CC1=C(/C=C/C(C)=C/C=C/C(C)=C\C(=O)O)C(C)(C)CCC1 | inactive | inactive | – | – | 0.0194 µM (active) | inactive | 63.5 µM (active) | inactive | inactive | inactive | inactive | – | inactive | inactive | inactive
O[Si](c1ccccc1)(c1ccccc1)c1ccccc1 | – | 24.3 µM (active) | inactive | – | – | – | inactive | inactive | inactive | inactive | inactive | – | inactive | – | –
CC(C)(C)c1ccc(OC2CCCCC2O)cc1 (stereo unspecified) | – | inactive | – | – | – | – | 31.7 µM (active) | inactive | – | – | – | – | inactive | – | –
O=C(Cl)c1ccc(Cl)cc1Cl | – | – | inactive | inactive | – | inactive | 25.2 µM (active) | inactive | inactive | – | inactive | inactive | inactive | – | –
